Source: PubChem (The Scripps Research Institute Molecular Screening Center)
TEAD-YAP inh: TEAD-YAP interaction inhibition, primary screen, TEAD-YAP interaction inhibitor project, luminescence, HEK-TIYL cells; AID 1259422, 2018; inhibition, % at 9.12 µM; TEAD-Gal4/YAP UAS-luciferase luminescence; hit rate 1.4% among 640,000; in the data active = inhibition above about 32%;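 note: 0% = median of test compound wells and 100% = reference inhibitor wells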
MITF primary: MITF inhibitors, primary screen, biochemical, AlphaScreen, human; inhibition, % at 2.6 µM; Microphthalmia-associated transcription factor (Homo sapiens), O75030; hit rate 0.91% among 650,000; AlphaScreen MITF homodimerization, bead proximity signal; AID 1259374, 2018; in the data active = inhibition above about 50%;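 note: 0% = vehicle wells with protein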
Target sequence (O75030 whole entry, looked up): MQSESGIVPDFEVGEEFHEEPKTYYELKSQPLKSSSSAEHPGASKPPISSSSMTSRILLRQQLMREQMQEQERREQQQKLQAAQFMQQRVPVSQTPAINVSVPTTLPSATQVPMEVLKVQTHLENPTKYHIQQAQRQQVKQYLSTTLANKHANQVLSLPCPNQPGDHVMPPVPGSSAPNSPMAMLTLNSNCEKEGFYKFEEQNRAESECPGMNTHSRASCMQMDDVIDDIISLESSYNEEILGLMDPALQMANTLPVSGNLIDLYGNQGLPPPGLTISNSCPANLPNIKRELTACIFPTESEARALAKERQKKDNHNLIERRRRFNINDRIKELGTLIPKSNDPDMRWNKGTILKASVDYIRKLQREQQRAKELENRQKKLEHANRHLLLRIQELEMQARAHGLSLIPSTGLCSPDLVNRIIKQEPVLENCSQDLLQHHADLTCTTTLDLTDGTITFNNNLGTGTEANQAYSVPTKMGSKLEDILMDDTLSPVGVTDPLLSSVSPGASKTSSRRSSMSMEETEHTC
GPR151 ag: activators of human GPR151, primary screen, cell-based, PathHunter beta-arrestin, luminescence | hit rate 1% among 650,000 | activation, % at 11.2 µM | G-protein coupled receptor 151 (Homo sapiens), Q8TDV0 | PathHunter beta-arrestin GPR151 cells; in the data active = activation above about 4.9%;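 note: 0% = median of compound wells and 100% = cells with positive control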
FBW7 activator: FBW7 E3 ligase activators, primary screen, biochemical, AlphaScreen, human; F-box/WD repeat-containing protein 7 (Homo sapiens), Q969H0; AlphaScreen FBW7–phospho-cyclin E peptide binding, activator screen; normalized activity (activation), % at 26.1 µM; hit rate 0.13% among 650,000; in the data active = normalized activity above about 1.9%;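 note: purified mutant Fbw7 with reduced substrate affinity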
GPR151 conf act: GPR151 activators, triplicate retest, confirmation, cell-based, PathHunter beta-arrestin, luminescence; GPR151 PathHunter beta-arrestin cells, 90 min; % of EA-reagent control over plate median; AID 1508609, 2020; shares compounds with GPR151 ag; 6,700 tested, under 10 active; activation, % at 11.2 µM;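 active = mean percent activation across replicates above the confirmation screen cutoff of 4.91%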
GPR119 ag: GPR119 activators in beta-arrestin cells, counter-screen for GPR151 activator project, cell-based, PathHunter beta-arrestin, luminescence, triplicate; shares compounds with GPR151 ag; 90 min; 0 = compound-well median, 100 = enzyme-acceptor control; activation, % at 11.2 µM; hit rate 0.3% among 6,700;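 active = mean percent activation in the counterscreen above 29.09%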;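 note: counterscreen on off-target GPR119 to flag nonselective hits from the GPR151 activator screen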
* = called active by the depositor. Shown are actives, neighbours in structure and some others; about 3.5% of the full set was active somewhere.

COc1cc(C)c(CSC(=N)N)cc1OC was read as TEAD-YAP inh -4.1, MITF primary -1.9, GPR151 ag -0.7 and FBW7 activator -0.1.
`C[C@H]1NC(=O)[C@H]2CN(C(=O)c3cc(F)cc(F)c3)CCN2C1=O` gave TEAD-YAP inh -0.6, MITF primary 15.2, GPR151 ag -0.3 and FBW7 activator 0.1.
`CCc1ccc(C(=O)Nc2ccc(Br)cc2)cc1` gave TEAD-YAP inh -66.6, MITF primary 7.7, GPR151 ag 0.5 and FBW7 activator 0.0.
Screening O=C(ON1C(=O)c2cccc3c([N+](=O)[O-])ccc(c23)C1=O)C1CCCCC1 returned TEAD-YAP inh 14.4, MITF primary 1.7, GPR151 ag 0.9 and FBW7 activator -0.1.
Screening CCNC(=O)C(=O)NCC1CCCN1S(=O)(=O)c1ccccc1 (centres undefined) returned TEAD-YAP inh 0.1, MITF primary 23.0, GPR151 ag 7.2*, FBW7 activator 0.3, GPR151 conf act -0.6 and GPR119 ag 1.0.
CCOC(=O)c1cccc(Nc2nc(-c3ccccc3)nc3ccccc23)c1 was read as TEAD-YAP inh 3.6, MITF primary 16.7, GPR151 ag 5.9*, FBW7 activator 0.2, GPR151 conf act 0.3 and GPR119 ag -0.6.
CC(=O)c1cc(C#N)c(SCCC(C)C)nc1C was read as TEAD-YAP inh -9.9, MITF primary -12.2, GPR151 ag 7.9*, FBW7 activator -0.1, GPR151 conf act -0.7 and GPR119 ag 1.0.
N#Cc1ccc(COC(=O)c2ccccn2)cc1 was read as TEAD-YAP inh 7.3, MITF primary 27.8, GPR151 ag 5.0*, FBW7 activator -0.1, GPR151 conf act -0.2 and GPR119 ag -5.3.
`CCCOc1ccc(C(N)=O)cc1OC` gave TEAD-YAP inh 4.2, MITF primary 21.4, GPR151 ag 5.6*, FBW7 activator 0.1, GPR151 conf act 1.2 and GPR119 ag 6.8.
CN1C(=O)C(Cc2ccc(Br)s2)C(=O)N(C)C1=O was read as TEAD-YAP inh -2.6, MITF primary 16.4, GPR151 ag -0.9 and FBW7 activator -0.3.
CN(C)C(=O)NCCn1cnc2c1c(=O)n(C)c(=O)n2C was read as TEAD-YAP inh 3.3, MITF primary 13.2, GPR151 ag 6.2*, FBW7 activator 0.4, GPR151 conf act -1.5 and GPR119 ag -2.0.
CCOc1cc(C#N)ccc1OCC(=O)NC(C)c1ccccc1 (centres undefined) was read as TEAD-YAP inh 1.7, MITF primary 5.7, GPR151 ag 13.4*, FBW7 activator 0.0, GPR151 conf act 0.1 and GPR119 ag 5.3.
Screening O=C(c1cc(COc2cccc3cnccc23)on1)N1CCC(c2ccc(F)cc2)C1 (centres undefined) returned TEAD-YAP inh 17.7, MITF primary 5.8, GPR151 ag 0.7 and FBW7 activator -0.1.
CC1=C(C(=O)Nc2cccc(C)n2)C(c2ccc(C)cc2)C2=C(CC(C)(C)CC2=O)N1 (centres undefined) was read as TEAD-YAP inh 4.5, MITF primary 15.7, GPR151 ag 6.9*, FBW7 activator 0.1, GPR151 conf act 0.7 and GPR119 ag 9.4.
Screening COc1ccc(C)cc1N(CC(N)=O)S(C)(=O)=O returned TEAD-YAP inh 1.6, MITF primary -2.6, GPR151 ag 7.7*, FBW7 activator 0.2, GPR151 conf act -0.3 and GPR119 ag -0.8.
Screening O=C(NC1CC1)c1cc(=O)[nH]c2ccc(Br)cc12 returned TEAD-YAP inh -14.8, MITF primary 3.3, GPR151 ag 6.2*, FBW7 activator -0.2, GPR151 conf act -0.1 and GPR119 ag 19.9.
Cc1cnc(NC(=O)Cc2ccsc2)s1 was read as TEAD-YAP inh -1.2, MITF primary 4.0, GPR151 ag 6.3*, FBW7 activator -0.1, GPR151 conf act -0.1 and GPR119 ag -0.9.
`CC(=O)Nc1ccc(N(C)S(C)(=O)=O)cc1` gave TEAD-YAP inh -1.6, MITF primary -6.4, GPR151 ag 9.3*, FBW7 activator -0.1, GPR151 conf act -0.4 and GPR119 ag -5.9.
`CN1CCN(C(=O)/C=C/c2c(Cl)cccc2Cl)CC1` gave TEAD-YAP inh 3.0, MITF primary 6.1, GPR151 ag 7.2*, FBW7 activator 0.0, GPR151 conf act 0.1 and GPR119 ag 5.2.
`NC(=O)COC(=O)/C(=C/c1ccco1)n1nnnc1-c1ccccc1` gave TEAD-YAP inh 1.1, MITF primary 13.2, GPR151 ag 1.0 and FBW7 activator -0.1.
`O=C(O)c1ccc(NS(=O)(=O)c2cc(C(=O)O)ccc2Br)cc1` gave TEAD-YAP inh -1.7, MITF primary -8.3, GPR151 ag 5.6*, FBW7 activator 0.0, GPR151 conf act -0.2 and GPR119 ag -4.0.
Screening CC(=O)Nc1ccc(-c2csc(NCc3ccccc3)n2)cc1 returned TEAD-YAP inh -33.4, MITF primary 7.8, GPR151 ag 2.4 and FBW7 activator 0.2.
`COc1cccc(C(=O)Nc2nc(CSCc3ccc(F)cc3)cs2)c1OC` gave TEAD-YAP inh -2.9, MITF primary -5.9, GPR151 ag 3.2 and FBW7 activator -0.1.
Screening COc1cc(SC)ccc1C(=O)Nc1ccc2c(c1)OC(C)(C)O2 returned TEAD-YAP inh -54.5, MITF primary -10.2, GPR151 ag 5.2*, FBW7 activator -0.1, GPR151 conf act -0.4 and GPR119 ag -1.2.
`CC(C)c1nnc(NC(=O)c2cc(Cl)ccc2Cl)s1` gave TEAD-YAP inh -11.8, MITF primary 6.5, GPR151 ag 5.1*, FBW7 activator 0.3, GPR151 conf act 1.0 and GPR119 ag -8.5.
